Source: PubChem (The Scripps Research Institute Molecular Screening Center)
Hits are enriched below; roughly 1.1% of the tested compounds scored in any of these assays.
NCOA2 inhibitor: inhibits human steroid receptor coactivator 2 | HEK293 GAL4-SRC2 luciferase reporter, luminescence | AID 651957 | Q15596 | 370,000 compounds, 0.17% hits | inhibition, % at 9 µM;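 active means inhibition above the mean inhibition of all tested compounds plus 3 SD, set per campaign, cut at about 52% in these data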;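 further: 0% = DMSO treated cells and 100% = cells given Gossypol at 36 µM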
NR2F2 inh: blocks human COUP-TFII nuclear receptor | 370,000 compounds, 0.7% hits | AID 686940 | inhibition, % at 8.6 µM | P24468 | HEK293T NGFI-A luciferase reporter, luminescence;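 active means inhibition above a per-plate cutoff, mean inhibition of test wells between control levels plus 3 SD, cut at about 38% in these data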;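 further: cells cotransfected with COUP-TFII expression vector driving the NGFI-A reporter; 0% = median of COUP-TF2 test wells and 100% = reporter-only cells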
SRC3 inh: inhibitors of human steroid receptor coactivator 3 (SRC3); inhibition, % at 3.6 µM; 360,000 compounds, 0.17% hits; Q9Y6Q9; HEK293 GAL4-SRC3 luciferase reporter, luminescence;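 active means inhibition above a per-campaign cutoff, the mean of all compounds plus 3 SD, cut at about 60% in these data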;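 further: 0% = DMSO-treated cells and 100% = gossypol-treated cells at 36 µM; higher means less SRC3-driven luciferase light from the GAL4 reporter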
GalR3 antagonist: blocks the human galanin receptor 3; 360,000 compounds, 0.44% hits; HEK293 GalR3-CNG cAMP membrane potential fluorescence; galR3 body fused to GalR1 C-terminus; inhibition, % at 3 µM; AID 651719; O60755;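 active means inhibition above the screen-wide average plus 3 SD, cut at about 13% in these data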;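 further: forskolin and galanin both at EC90 stimulate the cells; cAMP rise reported by CNG channel membrane potential dye signal; 0% = forskolin plus galanin with DMSO and 100% = forskolin alone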
NCOA1 inh: human NCOA1 inhibition; Q15788; inhibition, % at 3.6 µM; AID 588354; 360,000 compounds, 0.12% hits; HEK293 GAL4-SRC1 luciferase reporter, luminescence;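 active means inhibition above the campaign mean plus 3 SD, with each screening campaign given its own cutoff, cut at about 60% in these data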;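 further: 0% = DMSO treated cells and 100% = gossypol at 36 µM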
Target sequence (Q15788 whole entry, looked up, the tested form may be a part): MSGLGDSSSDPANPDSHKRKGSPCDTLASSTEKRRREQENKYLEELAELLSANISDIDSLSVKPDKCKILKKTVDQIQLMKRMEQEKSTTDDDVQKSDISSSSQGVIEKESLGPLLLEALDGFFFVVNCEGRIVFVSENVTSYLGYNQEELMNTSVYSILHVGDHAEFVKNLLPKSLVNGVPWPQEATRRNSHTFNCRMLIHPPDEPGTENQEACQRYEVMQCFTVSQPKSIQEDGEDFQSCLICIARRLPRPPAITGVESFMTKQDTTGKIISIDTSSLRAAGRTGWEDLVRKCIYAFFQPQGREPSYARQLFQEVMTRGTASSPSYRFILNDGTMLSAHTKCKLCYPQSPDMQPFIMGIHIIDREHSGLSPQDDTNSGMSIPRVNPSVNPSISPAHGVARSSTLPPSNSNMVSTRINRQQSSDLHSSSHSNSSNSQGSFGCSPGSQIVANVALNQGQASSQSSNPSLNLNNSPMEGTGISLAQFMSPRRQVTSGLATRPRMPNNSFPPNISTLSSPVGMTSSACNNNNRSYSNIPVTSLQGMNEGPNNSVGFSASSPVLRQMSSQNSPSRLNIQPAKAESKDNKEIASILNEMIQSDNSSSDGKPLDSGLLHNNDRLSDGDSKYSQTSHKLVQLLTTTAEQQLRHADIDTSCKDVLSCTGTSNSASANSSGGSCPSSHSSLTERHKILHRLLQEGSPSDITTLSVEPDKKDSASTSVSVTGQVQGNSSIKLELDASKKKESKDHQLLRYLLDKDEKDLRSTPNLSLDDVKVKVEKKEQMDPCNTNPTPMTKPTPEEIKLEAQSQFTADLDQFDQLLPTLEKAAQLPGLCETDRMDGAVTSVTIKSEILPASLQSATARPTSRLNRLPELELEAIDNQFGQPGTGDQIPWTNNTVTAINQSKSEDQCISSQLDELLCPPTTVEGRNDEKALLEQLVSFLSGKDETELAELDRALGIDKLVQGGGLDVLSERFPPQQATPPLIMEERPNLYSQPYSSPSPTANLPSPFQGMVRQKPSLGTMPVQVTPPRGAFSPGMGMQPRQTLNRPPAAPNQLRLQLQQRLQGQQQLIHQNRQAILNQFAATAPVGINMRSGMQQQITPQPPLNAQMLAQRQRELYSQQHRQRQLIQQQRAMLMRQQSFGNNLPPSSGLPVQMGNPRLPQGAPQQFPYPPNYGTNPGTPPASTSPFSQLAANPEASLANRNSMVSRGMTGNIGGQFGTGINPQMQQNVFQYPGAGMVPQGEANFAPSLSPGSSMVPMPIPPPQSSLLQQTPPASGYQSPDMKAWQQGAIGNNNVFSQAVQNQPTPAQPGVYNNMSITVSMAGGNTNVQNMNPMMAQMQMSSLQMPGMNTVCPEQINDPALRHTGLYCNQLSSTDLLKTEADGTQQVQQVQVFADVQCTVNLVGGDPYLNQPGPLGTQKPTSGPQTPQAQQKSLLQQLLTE
NR5A2 inv ag: suppresses constitutive activity of human LRH-1; O00482; HEK293T StAR-luciferase reporter, LRH-1 transfected, 24 h; inhibition, % at 3.6 µM; 360,000 compounds, 0.13% hits;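 active means inhibition above the mean inhibition of all tested compounds plus 3 SD, cut at about 73% in these data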;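 further: 0% = DMSO wells and 100% = reporter-only cells lacking LRH-1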
GalR3 antag conf: confirmation of human galanin receptor 3 antagonists; shares compounds with GalR3 antagonist; inhibition, % at 3 µM; AID 652245; HEK293 GalR3 CNG cAMP biosensor, membrane potential fluorescence; galR3 fused to GalR1 carboxy tail; challenged with forskolin and galanin at EC90; 1,600 compounds, 59% hits;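 active means inhibition above the primary screen's cutoff, the mean inhibition of all screened compounds plus 3 SD, cut at about 13% in these data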;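 further: 0% = forskolin plus galanin and 100% = forskolin alone with DMSO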
CNG parental: acts as nonspecific agonist in parental HEK-CNG cells; activation, % at 3 µM; shares compounds with GalR3 antagonist; 1,600 compounds, 10% hits; HEK293-CNG parental cells, cAMP membrane potential fluorescence; normalised: DMSO wells 0%, forskolin wells 100%; in the data active means activation above about 1.3%
* = called active by the depositor; / = no result shown; ! = a repeat was not active.

SMILES	NCOA2 inhibitor	NR2F2 inh	SRC3 inh	GalR3 antagonist	NCOA1 inh	NR5A2 inv ag	GalR3 antag conf	CNG parental
COc1ccc(OCC(=O)Nc2ccc3oc(-c4ccncc4)nc3c2)cc1	-24.9	-45.6	2.2	-0.7	-3.0	-6.0	/	/
COC(=O)[C@]12C[C@H](CC(=O)NCCc3ccccc3OC)C(=O)N(CCc3ccc(OC)c(OC)c3)C1=C[C@H](C1CCCC1)O[C@@H]2C	1.0	-4.0	/	/	/	/	/	/
C=CCN1C(=O)[C@@H](CC(=O)NCc2cccc3ccccc23)[C@]2(C(=O)OCC)CCCCC/C=C/12	-10.6	9.5	/	/	/	/	/	/
N#CC1=C(N)Oc2n[nH]c(-c3ccccc3)c2C1c1cccc(OC(=O)N2CCOCC2)c1 (stereo unspecified)	-13.8	4.3	4.7	28.2*	10.3	4.4	4.7	0.6
O=C(C(=O)N1CCC(Cc2ccccc2)CC1)c1ccccc1	1.1	5.5	/	15.6*!	/	-4.4	-1.7	-0.2
Cc1ccc(C)c(N(C)C(=O)c2cc3c(=O)[nH]c4ccc(C)cc4c3s2)c1	-11.0	17.5	8.9	15.8*	-14.2	9.7	19.2*	3.2*
CC1CCCN(S(=O)(=O)c2cc(C(=O)NCc3ccco3)ccc2Cl)C1 (stereo unspecified)	-23.5	18.5	0.1	-6.5	-9.1	-1.0	/	/
COc1ccc(OC)c(S(=O)(=O)N/N=C\c2ccc3c(c2)OCO3)c1	-22.1	-7.6	-7.4	-3.5	-62.9	21.7	/	/
Oc1ccc(C(c2nnnn2CCc2ccccc2)N2CCN(c3nc4ccccc4s3)CC2)cc1 (stereo unspecified)	22.3	-4.2	10.8	23.0*	-7.8	-1.8	1.4	-0.6
C=CCN(Cc1ccc(OC)cc1OC)C(C#CCCCC)c1ccccc1 (stereo unspecified)	/	17.1	/	/	/	/	/	/
FC(F)(F)c1cccc(/C=N/NC(=S)NC2CCCCC2)c1	10.0	9.3	14.4	89.7*	-25.2	-2.0	84.0*	2.5*
CC(c1ccc(F)cc1)n1c(-c2ccc3ccccc3n2)n[nH]c1=S (stereo unspecified)	0.4	-15.1	-6.9	-0.6	-5.8	-11.2	/	/
CCOC(=O)C1=C(C)NC2=C(C(=O)CCC2)C1c1ccc(O)c(OCC)c1 (stereo unspecified)	7.1	18.7	-11.9	16.5*	-0.3	5.2	23.8*	0.1
CCCCOC(=O)CCN1C(=O)/C(=C/c2ccccc2)SC1=S	/	1.2	/	/	/	/	/	/
CCCC#C/C(CCC)=C1\c2ccccc2C(=O)N1c1ccccc1	10.9	3.0	/	-6.3	/	/	/	/
COc1ccccc1NC(=O)CCCc1nc(-c2ccc(OC)c(OC)c2)no1	5.0	1.3	-1.5	22.6*	-76.8	-1.5	15.6*	-0.1
Cc1ccccc1-c1nnn(CC(=O)Nc2ccc3c(c2)OCCO3)n1	9.6	1.0	1.6	16.0*	-15.1	-8.3	18.8*	0.8
CC(=O)c1cc(-c2ccc(-c3ccccc3)c(F)c2)c(=O)n2c1CCC2	-1.8	5.4	/	/	/	/	/	/
COc1ccc(OC)c(S(=O)(=O)N2CCCCC2C(=O)N2CCN(c3ccccn3)CC2)c1 (stereo unspecified)	5.4	-4.4	3.1	14.2*	-21.8	23.4	4.2	0.1
Cc1ccc(N2C(=O)c3ccccc3NC2C(C)Cc2ccc3c(c2)OCO3)cc1 (stereo unspecified)	-8.9	-17.4	-62.0	39.3*	-40.4	-59.5	48.4*	0.1
Cc1ccc(-n2c(C)cc(/C=C3\SC(=O)NC3=O)c2C)cc1	-3.6	-3.1	-94.4	-8.1	-166.7	-113.1	/	/
COc1ccc(Cn2c(=O)[nH]c3cc(C(=O)N4CCN(Cc5ccccc5)CC4)ccc3c2=O)cc1	19.6	34.4	23.9	65.0*	16.3	32.9	88.3*	-0.5
CCN(CC)S(=O)(=O)c1cccc(NC(=O)COC(=O)c2cc(C)oc2C)c1	-13.4	9.1	10.8	-2.6	-19.0	13.3	/	/
COC(=O)C1=C(C)N(Cc2ccccc2C(F)(F)F)C(=NCc2ccc(OC)cc2)NC1c1ccc(F)cc1 (stereo unspecified)	-21.7	-7.8	/	-6.9	/	/	/	/
Cc1cc(Br)cn2c(Cc3ccccc3C(F)(F)F)c(-c3ccco3)nc12	-4.4	12.2	/	17.8*	/	/	44.5*	1.1
Cc1cc(C(=O)COC(=O)C2=NNC(=O)CC2)c(C)n1-c1ccccc1	25.3	0.7	-2.2	-4.6	-18.7	0.9	/	/
